Counter-ions that a name gives are not always drawn.
Legend:
Conditions in all cases: incubation time: 27 h, anaerobic, 37 °C;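 for the amine columns active = adjusted P below 0.05 in both replicates with a change the same way and a mean fold change under 0.8 or over 1.25; inactive = the rest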
[1] = tested on: Clostridium sporogenes DSM 1664; assay: growth (OD595) fold change vs plate DMSO controls (fold change (ratio)); higher = more growth
Procedure, shortened: (§1)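 The measure reported is growth, taken as fold change against the median of DMSO controls on the same plate. Anaerobic mGAM cultures in 96-well plates (27 h, 37 °C) were read at 595 nm, blank-subtracted, corrected for compound background using 20 µM compound solutions in water, and multiplied by a calibration factor of 5 to give OD. Any fold change above 1.5 became NA, and 2 biological replicates were averaged.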

Escherichia coli IAI1 [2] = assay: as above
Procedure, shortened: as §1

[3] = tested on: Klebsiella aerogenes DSM 30053; assay: as above
Procedure, shortened: as §1

[4] = tested on: Ruminococcus gnavus DSM 108212; assay: as above
Procedure, shortened: as §1

[5] = tested on: Klebsiella aerogenes DSM 30053; assay: fold change of Histamine concentration vs plate DMSO controls (fold change (ratio)); higher = more amine produced, active = hit call of the paper (significant change in both replicates, either direction)
Procedure, shortened: (§2)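 In 80 µL wells, cultures of four gut bacterial strains in mGAM started at OD 0.1 before a 1:1 dilution and grew anaerobically at 37 °C for 27 h. Compounds were added to 20 µM final, except sweeteners at 50 µM final. After extraction of whole cultures with cold acetonitrile/methanol plus 0.1% formic acid and centrifugation, amines were measured by LC–triple-quadrupole MS in dynamic MRM mode against external calibration curves, with within-batch drift correction. Values give fold change over DMSO controls on the same plate, averaged across 2 biological replicates.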

[6] = tested on: Clostridium sporogenes DSM 1664; assay: fold change of Tryptamine concentration vs plate DMSO controls (fold change (ratio)); higher = more amine produced, active = hit call of the paper (significant change in both replicates, either direction)
Procedure, shortened: as §2

[7] = tested on: Ruminococcus gnavus DSM 108212; assay: as above
Procedure, shortened: as §2

Escherichia coli IAI1 [8] = assay: fold change of Putrescine concentration vs plate DMSO controls (fold change (ratio)); higher = more amine produced, active = hit call of the paper (significant change in both replicates, either direction)
Procedure, shortened: as §2

[9] = tested on: Klebsiella aerogenes DSM 30053; assay: as above
Procedure, shortened: as §2

Escherichia coli IAI1 [10] = assay: fold change of Cadaverine concentration vs plate DMSO controls (fold change (ratio)); higher = more amine produced, active = hit call of the paper (significant change in both replicates, either direction)
Procedure, shortened: as §2

[11] = tested on: Klebsiella aerogenes DSM 30053; assay: as above
Procedure, shortened: as §2

[12] = tested on: Ruminococcus gnavus DSM 108212; assay: fold change of 2-Phenylethylamine concentration vs plate DMSO controls (fold change (ratio)); higher = more amine produced, active = hit call of the paper (significant change in both replicates, either direction)
Procedure, shortened: as §2

| SMILES | growth [1] | growth (Escherichia coli IAI1 [2]) | growth [3] | growth [4] | fold change of Histamine concentration [5] | fold change of Tryptamine concentration [6] | fold change of Tryptamine concentration [7] | fold change of Putrescine concentration (Escherichia coli IAI1 [8]) | fold change of Putrescine concentration [9] | fold change of Cadaverine concentration (Escherichia coli IAI1 [10]) | fold change of Cadaverine concentration [11] | fold change of 2-Phenylethylamine concentration [12] |
| --- | --- | --- | --- | --- | --- | --- | --- | --- | --- | --- | --- | --- |
| O=C(C1CCCCC1)N1CC(=O)N2CCc3ccccc3C2C1 (configuration not stated) [Praziquantel] (20 µM) | 1.01 | 0.975 | 0.99 | 0.82 | 1.06 (inactive) | 0.989 (inactive) | 1.03 (inactive) | 0.947 (inactive) | 1.02 (inactive) | 1.02 (inactive) | 0.978 (inactive) | 0.992 (inactive) |
| NC(=O)N1c2ccccc2CC(=O)c2ccccc21 [Oxcarbazepine] (20 µM) | 0.964 | 1.01 | 0.977 | 1 | 1.07 (inactive) | 0.996 (inactive) | 1.02 (inactive) | 1 (inactive) | 1.01 (inactive) | 1.02 (inactive) | 0.994 (inactive) | 1.01 (inactive) |
| CN(C)CCCSC(=N)N [Dimaprit dihydrochloride] (20 µM) | 1.04 | 1.04 | 1.02 | 1.03 | 0.939 (inactive) | 0.955 (inactive) | 1.07 (inactive) | 1 (inactive) | 0.996 (inactive) | 0.998 (inactive) | 0.993 (inactive) | 1.07 (inactive) |
| Nc1c(Br)cc(Br)cc1CN[C@H]1CC[C@H](O)CC1 [Ambroxol hydrochloride] (20 µM) | 0.943 | 1.07 | 0.958 | 0.75 | 1.03 (inactive) | 1.04 (inactive) | 1 (inactive) | 1.05 (inactive) | 1 (inactive) | 1.01 (inactive) | 0.991 (inactive) | 0.985 (inactive) |
| C[C@]12CC[C@@H]3c4ccc(OS(=O)(=O)O)cc4CC[C@H]3[C@@H]1CCC2=O [Estropipate piperazine salt] (20 µM) | 1.04 | 1.01 | 1.01 | 1.21 | 0.996 (inactive) | 0.974 (inactive) | 0.96 (inactive) | 1.04 (inactive) | 0.985 (inactive) | 0.947 (inactive) | 0.993 (inactive) | 0.89 (inactive) |
| CCCSS/C(CCO)=C(/C)N(C=O)Cc1cnc(C)nc1N [Prosultiamine] (20 µM) | 0.945 | 1.01 | 0.993 | 0.919 | 0.951 (inactive) | 1.09 (inactive) | 1.09 (inactive) | 0.949 (inactive) | 0.98 (inactive) | 0.958 (inactive) | 0.984 (inactive) | 1.16 (inactive) |
| CCc1oc2ccccc2c1C(=O)c1cc(I)c(O)c(I)c1 [Benziodarone] (20 µM) | 0.283 | 0.975 | 1.01 | 0.707 | 1.03 (inactive) | 0.0565 (active) | 0.468 (active) | 1.03 (inactive) | 1.01 (inactive) | 1.05 (inactive) | 1.01 (inactive) | 0.489 (inactive) |
| COc1ccccc1O [Guaiacol] (20 µM) | 0.997 | 1 | 1 | 1.02 | 0.966 (inactive) | 1.03 (inactive) | 1.05 (inactive) | 0.994 (inactive) | 0.999 (inactive) | 1.02 (inactive) | 0.988 (inactive) | 1.06 (inactive) |
| CCN(CC)CCOC(=O)C(Cc1cccc2ccccc12)CC1CCCO1 (configuration not stated) [Nafronyl oxalate] (20 µM) | 0.946 | 1.01 | 0.993 | 1 | 0.982 (inactive) | 0.969 (inactive) | 1.01 (inactive) | 1.01 (inactive) | 1 (inactive) | 1.03 (inactive) | 0.996 (inactive) | 1.01 (inactive) |
| Cc1c(O)cccc1C(=O)N[C@@H](CSc1ccccc1)[C@H](O)CN1C[C@H]2CCCC[C@H]2C[C@H]1C(=O)NC(C)(C)C [Nelfinavir mesylate] (20 µM) | 1.07 | 1.09 | 1.01 | 0.967 | 0.979 (inactive) | 0.96 (inactive) | 0.829 (inactive) | 1.05 (inactive) | 1.02 (inactive) | 1.01 (inactive) | 1 (inactive) | 0.894 (inactive) |
| CC(C)(C)CC(C)(C)c1ccc(O)c(Cc2ccc(Cl)cc2Cl)c1 [Clofoctol] (20 µM) | 0.000434 | 0.973 | 1.01 | 0.559 | 1.01 (inactive) | 0.0134 (active) | 0.143 (active) | 0.999 (inactive) | 1.01 (inactive) | 1.01 (inactive) | 1.01 (inactive) | 0.132 (active) |

Source: the supplement of paper PMC12494721
